Where “and” joins values, the source holds several entries; their conditions need not be identical. Equal entries are not always repeated. The campaign covered roughly 360,000 compounds. About 11,000 (3.1%) were called active. Inconclusive results (about 4%) are left out. Calls follow the shape of the dose curve; as a rule, active = well fitted inhibition curve with a large enough effect; inconclusive = small, poorly fitted or top-dose-only effect; inactive = no such curve, though single readings can be large or run the other way. What follows is part of a selection rich in actives, with near analogues and random picks from the rest. A call without a number means that no potency is given here.
Potency is read from the fitted curve at half-maximal effect.

This experiment deals with Schistosoma mansoni thioredoxin glutathione reductase (TGR) (UniProt Q962Y6). Nature of the experiment: qHTS Assay for the Inhibitors of Schistosoma Mansoni Peroxiredoxins. Also: nearly all actives have a fitted effect of over 60% in size. Particulars: purified TGR, DTNB reduction, TNB absorbance 405 nm; series mostly up to 114 µM. The gist of the method:
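Kinetic colorimetric format: TGR-catalysed, NADPH-driven DTNB reduction monitored via TNB absorbance. Enzyme dispensed at 20 nM; compound exposure 15 min at room temperature before reaction start.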
Background: qHTS replaces the single test concentration by a dilution series.
For the compound `O=C(C1COc2ccccc2O1)N(Cc1cccnc1)c1nc2c(F)cc(F)cc2s1` (stereo unspecified), the Potency entry was “inactive”.
The value for `CCc1cccc(C)c1Nc1c(-c2ccc(N(C)C)cc2)nc2ncccn12` was “inactive”; that for `Cc1c(-c2nsc(NC(=O)c3cccc(Cl)c3)n2)nnn1-c1ccccc1C(F)(F)F` was “inactive”.
The value for `Cc1ccc(CNC(=O)c2ccc(CS(=O)Cc3cccc(Cl)c3)o2)cc1` (stereo unspecified) was 35.5 µM (active) and 25.1 µM (active); that for `O=C1CSC(=S)N1c1ccc(O)cc1` was “inactive”; that for `COc1ccc(SC[C@H](Cc2ccccc2)N2CCN(CCc3ccccc3)CCC2=O)cc1` was 17.8 µM (active).
Then `CC(C)(C)OC(=O)N1CCC(c2c(C(=O)NCc3ccccn3)cnn2-c2ccc(F)cc2)CC1`, with “inactive”; and `COc1ccc(NC(=O)CSc2nnc(-c3nnn(-c4ccc(F)cc4)c3C)o2)cc1`, with “inactive”; and `Cc1c(Cl)cccc1NC(=O)NCc1ccc(C)n1C`, with 35.5 µM (active).
On to `Cc1ccc(SC(CC(=O)c2ccc(C(C)(C)C)cc2)C(=O)O)cc1` (stereo unspecified), for which the Potency is 2 µM (active).
Then `Cc1ccc(-c2cc(C(=O)Oc3ccccc3Cl)no2)cc1C`, with “inactive”.
Then `CC(=O)N(CN1C(=O)C2CC=CCC2C1=O)c1cccc(Cl)c1` (stereo unspecified), with “inactive”.
Then `COc1ccc(C(=O)c2oc3ccccc3c2NC(=O)COc2cccc(C)c2)cc1`, with “inactive”; and `CCOC(=O)C1CCCN(C(=O)Cn2ncc3c(C)n(Cc4ccc(F)cc4)c(C)c3c2=O)C1` (stereo unspecified), with “inactive”; and `CCC1Oc2ccc(Cl)cc2N(CC(=O)O)C1=O` (stereo unspecified), with “inactive”.
On to `CCCC(=O)Nc1cc(C(=O)NCc2ccc(OC)cc2)ccc1S(=O)(=O)c1ccc(Cl)cc1`, for which the Potency entry was “inactive”.
Take `CCN(CCCNC(=O)Cn1ncc2c3ccccc3n(C)c2c1=O)Cc1ccccc1`: the Potency result is “inactive”.
Then `CCOc1ccc(CC(=O)NCCc2csc3nc(-c4ccccc4F)nn23)cc1`, with “inactive”; and `N#CC1=C(N)Oc2c(ccc3cccnc23)C1c1ccncc1` (stereo unspecified), with “inactive”; and `Cc1ccc(C)c(N2CCN(C(=O)CCc3c(C)nc4c(c3C)c(=O)n(C)c(=O)n4C)CC2)c1`, with “inactive”.
Then `CCS(=O)(=O)N1CCC(n2c(C)nc3cccnc32)CC1`, with “inactive”; and `Cc1ccc(-c2nc(CS(=O)(=O)CC(=O)NCc3ccc4c(c3)OCO4)c(C)o2)cc1`, with 20 µM (active); and `CC1(C)Cc2ccccc2-c2[nH]c(=S)[nH]c(=O)c21`, with “inactive”.
The value for `COc1cccc2sc(N(CCCN(C)C)C(=O)CCS(=O)(=O)c3ccccc3)nc12` was 2 µM (active).
`C/C(=C\c1ccco1)C1Nc2cccc3cccc(c23)N1`: the Potency was 3.55 µM (active).
Then `O=Cc1c(N2CCN(c3cccc(Cl)c3)CC2)nc2ccccn2c1=O`, with “inactive”.
Consider `O=C(NCc1ccc(Cl)c(Cl)c1)c1cccnc1`, for which the Potency entry was “inactive”.
`CC1(C)CCSC(/C=C/c2ccccc2)=N1`: the Potency is 17.8 µM (active).
Then `Cc1ccc(-c2csc(-c3c[nH]c4ccccc34)n2)cc1`, with “inactive”; and `O=C(CCS(=O)(=O)c1ccc2c(c1)NC(=O)CO2)Nc1cccc(C(F)(F)F)c1`, with “inactive”; and `CCCOC(=O)CC1C(=O)NCCN1Cc1ccc(F)cc1` (stereo unspecified), with “inactive”.
Then `CN(C)S(=O)(=O)c1ccc(NC(=O)N2CCOCC2)cc1`, with “inactive”.
The value for `C=CCC1(CC=C)CCCN1C(=O)CC1C(=O)NCCN1Cc1ccccc1OC` (stereo unspecified) was “inactive”; that for `CCOc1ccc(CCNC(=O)CN(c2ccc(C)cc2)S(=O)(=O)N(C)C)cc1OCC` was “inactive”; that for `CN(C)S(=O)(=O)c1ccc(N/C=C(\[N+](=O)[O-])S(=O)(=O)c2ccccc2)cc1` was 14.1 µM (active).
`COc1ccc(-c2c3c(=O)n(C)c(=O)n(C)c3c3c(C)nc4ccccc4n23)cc1`: the Potency result is “inactive”.
Then `CCOC(=O)c1c(NC(=O)CSc2nnc(CN3CCOCC3)n2C)sc2c1CCCC2`, with “inactive”; and `CCOc1ccccc1NC(=O)c1ccc2c(c1)CCN2S(=O)(=O)c1ccc(C)cc1`, with “inactive”; and `CCc1ccccc1NC(=O)[C@@H]1CCC(=O)N1C1OC(=O)c2c1ccc(OC)c2OC` (stereo partly specified), with “inactive”.
The value for `CC(NC(=O)c1cc2c(=O)n3ccccc3nc2n(C(C)C)c1=N)c1ccccc1` (stereo unspecified) was “inactive”.
The value for `CCOc1ccc(N(CC)S(=O)(=O)N2CCCC(C(=O)NCc3ccc(SC)cc3)C2)cc1` (stereo unspecified) was “inactive”; that for `COc1cc(OC)c(C(=O)OCC(=O)N2CC(=O)Nc3ccccc32)cc1OC` was “inactive”.
On to `Cc1nnc(NC(=O)C(c2ccccc2)c2ccccc2)s1`, for which the Potency result was “inactive”.
The value for `CCOC(=O)c1ccc(N2C(=O)c3n[nH]c(C)c3C2c2ccc(O)c(OC)c2)cc1` (stereo unspecified) was 11.2 µM (active); that for `CCOC(=O)C1CCCN(CC(=O)Nc2cc(C)c3c(=O)oc4ccccc4c3n2)C1` (stereo unspecified) was “inactive”; that for `CCN(c1ccc(Cl)cc1)S(=O)(=O)c1nnc(NC(=O)c2ccco2)s1` was “inactive”.
The value for `CCCc1cc(-c2nc(-c3ccc(C)cc3)cs2)ccn1` was “inactive”.
The value for `O=[N+]([O-])c1ccc(N/N=C2/CCCCC2c2ccccn2)c([N+](=O)[O-])c1` (stereo unspecified) was 8.91 µM (active).
`C/C(=N\N1CCN(Cc2ccc(C)cc2)CC1)c1ccco1`: the Potency result was “inactive”.
Then `COc1ccc(N2CCN(C(=O)c3c(C)oc4nc(C)nc(N5CCCC5)c34)CC2)cc1`, with “inactive”; and `COc1ccc(OC)c(NC(=O)CN2CCCN(Cc3cc(C)ccc3C)S2(=O)=O)c1`, with “inactive”.
For the compound `Cn1c(=O)c2c(-c3ccccc3Br)n(Cc3ccccc3)cc2n(C)c1=O`, the Potency result was “inactive”.
The value for `O=C(CSc1ccsc1[N+](=O)[O-])N1CCCCC1` was 31.6 µM (active); that for `Cc1ccc(NC(=O)CN2c3ccccc3S(=O)(=O)c3ccccc32)cc1F` was “inactive”; that for `O=C(CSc1nccn1-c1ccc(F)cc1)Nc1cccc2ccccc12` was “inactive”.
Then `COc1cccc(N2CC(NS(=O)(=O)c3ccc(Cl)cc3)CC2=O)c1` (stereo unspecified), with “inactive”; and `Cc1ccc(C(=O)Nc2ccccc2F)cc1S(=O)(=O)N1CCOCC1`, with “inactive”.
`O=C(NC(=S)Nc1ccccc1C(=O)O)c1ccc(-c2ccc(Br)cc2)o1`: the Potency was 3.55 µM (active).
Then `Cc1cccc(Nc2cc(C)nc(-n3nc(C)cc3C)n2)c1`, with “inactive”; and `CCN1N=C(c2ccccc2)CCC1=O`, with “inactive”.
Take `COc1ccccc1CNC(=O)CCCN1C(=O)NC2(CCCC2)C1=O`: the Potency result is “inactive”.

The values above are taken from PubChem BioAssay AID485364 (National Center for Advancing Translational Sciences (NCATS), 2010).
